The source made the active and inactive calls. Entries that show only a call come without a potency. The call rests on the fitted dose curve; in most records, active means well fitted activation curve with a large enough effect in the repeat runs; inconclusive means weak or mixed curves; inactive means flat fitted curve, though single readings scatter.
What follows are compounds tested against KiSS-1 receptor (Homo sapiens) (UniProt Q969F8) (assay: Human kisspeptin (KISS1R) small molecule agonists, calcium flux assay in KISS1R-HEK293 cells (AID 1920064)). Details: KISS1R-HEK293, calcium flux fluorescence, agonist; series mostly up to 76.8 µM.
Chain of KiSS-1 receptor (Homo sapiens) (Q969F8 whole entry, looked up): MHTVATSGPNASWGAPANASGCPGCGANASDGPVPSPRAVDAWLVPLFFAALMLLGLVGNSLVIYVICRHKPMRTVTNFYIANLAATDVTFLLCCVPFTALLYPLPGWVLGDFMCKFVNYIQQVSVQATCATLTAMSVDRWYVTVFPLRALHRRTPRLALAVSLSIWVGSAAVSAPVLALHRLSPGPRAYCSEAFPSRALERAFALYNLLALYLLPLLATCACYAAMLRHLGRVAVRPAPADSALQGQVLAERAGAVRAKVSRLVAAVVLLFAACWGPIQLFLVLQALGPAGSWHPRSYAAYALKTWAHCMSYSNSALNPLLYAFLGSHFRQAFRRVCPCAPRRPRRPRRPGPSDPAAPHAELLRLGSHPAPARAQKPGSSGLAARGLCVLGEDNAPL
Outline: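 Measures KISS1R agonism through calcium-sensitive dye fluorescence in stably transfected HEK293 cells, read for 3 min after pin-tool compound delivery; 15-point titrations in triplicate.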

Q: For CCCN1CCC[C@@H]2Cc3[nH]ncc3C[C@H]21, which Potency is on record?
A: inactive

Q: With C=CC[C@]1(O)CC[C@H]2[C@@H]3CCC4=CC(=O)CCC4=C3C=C[C@@]21C as the compound, how does the Potency read?
A: inactive

Q: Which Potency does the source give for NP(N)(=O)NC(=O)c1ccc(F)cc1 here?
A: inactive

Q: For COc1ccc(C(=O)c2c(C)n(CCN3CCOCC3)c3ccccc23)cc1, which Potency is on record?
A: inactive

Q: CCOC(=O)COc1ccc(Cl)cc1Cl was tested. Which Potency did it give?
A: inactive

Q: With CCOc1cccc(C2(N3CCN(c4ccccc4)CC3)CCC(C)CC2)c1 (stereo unspecified) as the compound, how does the Potency read?
A: inactive

Q: Which Potency does the source give for COP(=O)(OC)Oc1ccc([N+](=O)[O-])cc1 here?
A: inactive

Q: For COC(=O)N(C(=O)N1COC2(C(=O)OC)Cc3cc(Cl)ccc3C2=N1)c1ccc(OC(F)(F)F)cc1 (stereo unspecified), which Potency is on record?
A: inactive

Q: How did the Potency turn out when COc1cc(Cl)c(OC)cc1Cl was run?
A: inactive

Q: For CC(Cc1ccccc1)NCCn1cnc2c1c(=O)n(C)c(=O)n2C (stereo unspecified), which Potency is on record?
A: inactive

Q: For Cc1cccc(OP(=O)(Oc2cccc(C)c2)Oc2cccc(C)c2)c1, which Potency is on record?
A: inactive

Q: How did the Potency turn out when OP(O)c1ccccc1 was run?
A: inactive

Q: How did the Potency turn out when Oc1ccc2ccc3cccc4ccc1c2c34 was run?
A: inactive

Q: ClCc1cccc(Cl)c1 was tested. Which Potency did it give?
A: inactive

Q: How did the Potency turn out when COP(=S)(OC)Oc1c(Cl)cc(C)cc1Cl was run?
A: inactive

Q: Which Potency does the source give for CCOP(=S)(OCC)SCS(=O)(=O)CC here?
A: inactive

Q: CCN1CCC2(CC1)COc1cc3c(cc12)N(C(=O)c1ccc(-c2ccc(-c4nnc(C)o4)cc2C)cc1)CC3 was tested. Which Potency did it give?
A: inactive

Q: For CN(C)CCc1c[nH]c2cccc(O)c12, which Potency is on record?
A: inactive

Q: How did the Potency turn out when COP(N)(=S)Oc1ccccc1C(=O)OC(C)C (stereo unspecified) was run?
A: inactive

Q: For N#Cc1c(-c2ccc(Cl)cc2)[nH]c(C(F)(F)F)c1Br, which Potency is on record?
A: inactive

Q: For CNP(=O)(OC)Oc1ccc(C(C)(C)C)cc1Cl (stereo unspecified), which Potency is on record?
A: inactive
